Measurements: ChEMBL document CHEMBL3988442, “University of Dundee, Small-Polar-MMV Screening Library” (2021)
Among all 48,000 compounds or so, about 13,000 (27%) showed an effect of 50% or more. This is one part of the list.

Each compound was assayed on Wolbachia pipientis (assay: Anti-Wolbachia Cell-Based Screen). Settings: 5 µM.
Type: functional
Set-up: scale not given: in the data most compounds retested in dose-response had high values

| Structure (SMILES) | Percent Effect |
| --- | --- |
| CC(C)C(=O)NS(=O)(=O)c1ccc(C#N)cc1C(F)(F)F | 109% |
| CCc1[nH]c2c(CNc3cncc(C(=O)N(C)C)n3)cc(C)cc2c1C | -3.475% |
| CCC(CC)(CNC(=O)OC(C)(C)C)NC(=O)c1cnccn1 | 8.305% |
| CC(C)(C)OC(=O)N1CCC[C@H](NCC2=CCCOC2)C1 | -0.302% |
| CN1[C@@H](C(=O)NCC2CC2)C[C@H]2CN(Cc3ccsc3)C[C@H]21.O=C(O)C(F)(F)F.O=C(O)C(F)(F)F | 106.3% |
| O=C(NCCc1c[nH]cn1)c1ccc2c(c1)C(=O)N(C1CC1)C2=O | 25.9% |
| COCCN1CCC2(CC1)CC(NCc1cncn1C)c1ccccc12.O=C(O)C(F)(F)F.O=C(O)C(F)(F)F (stereo unspecified) | -4.638% |
| O=C(O)C(F)(F)F.O=C(c1ccoc1)N1CCOC2(COCCN(CC3CC3)C2)C1 (stereo unspecified) | 89.02% |
| CCc1nnc(C(C)N(C)Cc2c(C)nn(-c3ccccc3)c2C)o1 (stereo unspecified) | 1.844% |
| Cc1n[nH]c(C2CN(C(=O)c3coc(Br)c3)CCO2)n1 (stereo unspecified) | -34.21% |
| CN(C)CCN1CCOCC2(CCCN(C(=O)c3ccoc3)C2)C1.O=C(O)C(F)(F)F.O=C(O)C(F)(F)F (stereo unspecified) | -7.918% |
| CCc1cnc(CN2CCCC(c3cc(C)[nH]n3)C2)o1 (stereo unspecified) | -1.395% |
| Clc1snnc1CN1CCCC(Cn2cncn2)C1 (stereo unspecified) | 3.779% |
| Cc1n[nH]cc1CNCC1(c2cccc(F)c2)CCOCC1.Cl | 8.493% |
| Cc1c2ncn(CC(=O)N(C)C)c(=O)c2nn1C | -2.054% |
| CCOCCCNc1nc(O)cc(C2CC(=O)N(C)C2)n1 (stereo unspecified) | -9.932% |
| Cc1nnc2n1CCN(C(=O)CN1C(=O)CSc3ccccc31)C2 | -16.29% |
| O=C(NCC(O)c1ccc(F)cc1)C1CCN(C2CCCCC2)CC1 (stereo unspecified) | 4.274% |
| COc1ccc(C(=O)N2CCCC2c2ccco2)cc1OC (stereo unspecified) | -0.7331% |

| Structure (SMILES) | Percent Effect |
| --- | --- |
| CC(C)(NS(C)(=O)=O)c1nc(-c2ccncc2)no1 | 92.68% |
| CC(=O)c1ccc(N2CCCC(CO)(Cc3ccccc3C)C2)nc1 (stereo unspecified) | -1.793% |
| CN(C)Cc1nnc(C2CCN(c3nccc(N)n3)CC2)n1C1CC1 | 9.294% |
| Cc1ccc2nc(NCCN3CCOCC3)n(C)c(=O)c2c1 | 2.729% |
| CCc1ccc2c(c1)C(CCNC(=O)Cc1ccc(F)cc1)C(=O)N2 (stereo unspecified) | 3.277% |
| Cc1[nH]nc(CCC(=O)NCC2CCN(C3CCCCC3)C2)c1C (stereo unspecified) | 82.83% |
| CCOC(=O)N1CC2(CCNCC2)c2cc(Cl)ccc21.Cl | 107.5% |
| COc1cccc(Cn2c(=O)n(C)c(=O)c3sccc32)c1 | -18.58% |
| Cc1cccnc1NC(=O)C1CCN(C(=O)C(C)C)CC1 | -2.993% |
| CN(C)CC1(O)CCN(S(=O)(=O)c2ccc(F)cc2)C1 (stereo unspecified) | -17.25% |
| Cc1csc(CNC(=O)NC2CCCN(S(C)(=O)=O)C2)n1 (stereo unspecified) | -1.577% |
| Cc1ccc(-c2csc3c(=O)[nH]c(N4CCCC(C(=O)O)C4)nc23)cc1 (stereo unspecified) | 13.24% |
| CC(C)NC(=O)[C@H]1C[C@@H]2[C@@H](C1)OCCN2CC1CC1.O=C(O)C(F)(F)F | -2.648% |
| Cc1ccc(C)c(CS(=O)(=O)CC(=O)N(C)Cc2cccc(F)c2)c1 | -31.79% |
| CCc1noc(CN(C)C(=O)COc2cc(Cl)cc(Cl)c2)n1 | -5.267% |
| COCCOC(=O)N1CCC(c2nccn2CC2CC2)CC1 | 0.7863% |
| N#Cc1cccc(NC(=O)N[C@H](CO)Cc2ccc(O)cc2)c1 | -17.39% |
| CCc1nnc(C(C)N2CCN(CCC(=O)NC3CC3)CC2)o1 (stereo unspecified) | 108.9% |
| Cc1ccc(NC2CCN(C(=O)c3sccc3C3CC3)CC2)nn1 | 97.28% |

| Structure (SMILES) | Percent Effect |
| --- | --- |
| Cc1cn2c(n1)CCC(NS(=O)(=O)c1cc(C)sc1C)C2 (stereo unspecified) | -1.827% |
| O=C(CC1CCCC1)N1CCCC1c1nc(O)cc(-c2ccccn2)n1 (stereo unspecified) | -10.15% |
| O=C(Nc1ccccc1N1CCOC1=O)N1CCSCC1 | -8.317% |
| COCCSc1ccc(-n2ccnc2)nn1 | 19.88% |
| N#CCCNC(=O)CN1CC(n2cccn2)C1 | 139.2% |
| CC(=O)Nc1cc(-c2cccc(F)c2F)n[nH]1 | 88.91% |
| COc1cc(OC)cc(N2CCC(NCc3occc3C)C2=O)c1 (stereo unspecified) | -29.36% |
| COCC(C)NC(=O)c1cn(C(C)C)cc2c(=O)[nH]nc1-2 (stereo unspecified) | 106.6% |
| Cc1nc2c(c(NC(C)C)n1)CCN(C1CCOCC1)CC2.O=C(O)C(F)(F)F | -10.52% |
| CCc1noc(C(C)N2CCN(c3ncnc4sccc34)CC2)n1 (stereo unspecified) | -87.61% |
| Cc1ccc(NC(=O)CCc2ccco2)cc1N1CCOC1=O | -14.01% |
| CN1CC[C@@H]2[C@@H](CO[C@H]2CNC(=O)c2nccn2C)C1.O=C(O)C(F)(F)F | -30.91% |
| c1cc(CNc2ncc(-c3cnccn3)c([C@@H]3CCCO3)n2)ccn1 | 102% |
| CC(C)Nc1ncc(-c2csc(NC(=O)C[C@H]3COCCN3)n2)cn1 | 64.22% |
| CNC(=O)CN1C(=O)CN(C(=O)COC)CCC(OC)c2ccccc21 (stereo unspecified) | 121.9% |
| Cc1cccc(-c2nc(CN3CCn4c(nnc4C4CC4)C3)no2)c1 | 0.9786% |
| CN(Cc1noc2c1CCCC2)C(=O)C1CCOc2ccccc2C1 (stereo unspecified) | -27.45% |
| Cc1cc(C(=O)Nc2ccnc(OC3CCOC3)c2)c(C)o1 (stereo unspecified) | -9.731% |
